# Assay outcomes (PubChem)
# GC-A act: GC-A (human) enzyme activation; P16066; HEK293 GC-A cells, cGMP TR-FRET, EC30 ANP; 0% at EC30 ANP, 100% saturating ANP; activation, % at 10 µM; actives 0.14% (n = 370,000); AID 1671463; in the data active = activation above about 40%
# ALR inh: human ALR oxidase inhibition via reduced H2O2. inhibition, % (no concentration beside the values). actives 3.8% (n = 290,000). purified ALR, DTT oxidation, H2O2 HRP-luminol luminescence. P55789;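 active = mean replicate inhibition above about 79%, with every replicate also reaching it, limit read from the data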
# NPR2 activator: GC-B (human) receptor activation; HEK293-GC-B cells, CNP EC30, cGMP TR-FRET; 0% at EC30 CNP, 100% saturating CNP; activation, % at 10 µM; actives 0.11% (n = 370,000); AID 1920062;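 active = activation at 10 µM reaching about 35% in either raw or pattern-adjusted values, limit read from the data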
# HDAC3 inh: human HDAC3 inhibition. actives 0.15% (n = 320,000). O15379. recombinant HDAC3, fluorogenic peptide/trypsin coupled, fluorescence. inhibition, % at 8.3 µM; in the data active = inhibition above about 26%, passing the limit was not always enough
# Target sequence (O15379 whole entry, looked up): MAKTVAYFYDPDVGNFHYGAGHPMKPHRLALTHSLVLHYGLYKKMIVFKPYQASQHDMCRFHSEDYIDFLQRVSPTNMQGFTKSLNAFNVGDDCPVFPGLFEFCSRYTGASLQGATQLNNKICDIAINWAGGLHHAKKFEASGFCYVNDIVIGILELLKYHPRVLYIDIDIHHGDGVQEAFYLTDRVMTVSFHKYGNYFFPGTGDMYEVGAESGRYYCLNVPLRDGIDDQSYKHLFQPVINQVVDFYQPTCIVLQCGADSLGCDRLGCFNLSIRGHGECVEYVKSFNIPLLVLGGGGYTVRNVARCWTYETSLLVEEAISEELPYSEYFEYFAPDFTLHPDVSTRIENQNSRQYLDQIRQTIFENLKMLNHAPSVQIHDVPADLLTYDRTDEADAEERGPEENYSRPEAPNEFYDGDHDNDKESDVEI
# An asterisk follows results filed as active; . = no result shown. Shown is part of a subset that was picked to be rich in hits.
SMILES,GC-A act,ALR inh,NPR2 activator,HDAC3 inh
CCC1C(=O)N=C(SCC(=O)NC2CCCCC2)NC1=O (centres undefined),1.6,57.0,0.8,-0.6
O=C(O)CSCC(=O)Nc1ccc(-c2nc3ccccc3s2)cc1,6.2,98.8*,0.6,-16.6
CCC(CO)n1c(SCc2cc(=O)oc3cc(C)ccc23)nc2ccccc2c1=O (centres undefined),-9.2,98.7*,-11.6,1.2
CCNc1nc(NCC)n2c(SCC(=O)c3ccccc3F)nnc2n1,-2.0,93.8*,0.4,0.1
O=C(NNCc1ccc(O)cc1)c1ccccc1Cl,2.7,98.9*,0.4,-4.5
CCN1C(=O)[C@H]2[C@@H](c3ccc(C)cc3)N[C@]3(CCCN(Cc4cccn4C)C3=O)[C@H]2C1=O,-0.3,.,-4.2,.
COc1cccc(OCc2nc(-c3cccc([N+](=O)[O-])c3)no2)c1,1.3,-8.3,1.4,1.1
Cc1cccc(-c2nc(CS(=O)CC(=O)NC3CCCC(C)C3C)c(C)o2)c1 (centres undefined),-2.9,99.2*,1.1,.
COc1ccc(C(=O)N/N=C/c2ccc(N3CCOCC3)s2)cc1OC,-18.7,93.1*,-11.3,4.8
COc1ccccc1NC(=O)CN1CCN(CC(=O)Nc2ccc3c(c2)OCO3)CC1,-5.9,27.7,4.6,2.6
CC(C)Nc1ncnc2c1ncn2[C@H]1CN(Cc2ccco2)C[C@@H](CO)O1,0.1,.,-0.6,.
O=C1c2ccccc2C(Nc2ccccc2)N1c1cccnc1 (centres undefined),-4.7,-17.1,-2.2,-6.1
O=C(CN1C(=O)CCC1=O)Nc1nc(-c2nc3ccccc3s2)cs1,10.7,94.9*,1.7,11.2
O=c1[nH]c(/C=C/c2ccc(Br)cc2)nc2ccccc12,-4.2,-2.2,-6.3,-7.2
Cc1ccccc1NC(=O)CCc1nnc2ccc(N3CCC4(CC3)OCCO4)nn12,3.8,-9.6,1.8,-4.2
CCc1ccc(NC(=S)NC2CCN(Cc3ccccc3)CC2)cc1,0.2,96.3*,4.4,-0.4
CCC[C@@H](/C=C/C(=O)OC(C)(C)C)Sc1ccc(N)cc1,-4.9,.,-0.8,.
COc1cccc(-c2noc(Cn3nc(C)c([N+](=O)[O-])c3C)n2)c1,-1.1,92.4*,-6.1,-2.9
C[C@@H]1CN([C@H](C)CO)C(=O)c2cc(NS(=O)(=O)c3ccc(F)cc3)ccc2O[C@@H]1CN(C)Cc1ccc(Cl)c(Cl)c1,-0.5,.,-5.7,.
CC(=O)Nc1ccc(SC[C@H](Cc2ccccc2)N2CC[C@@H](O)CCC2=O)cc1,-2.6,98.9*,-2.7,1.3
O=C(/C=C/c1ccccc1[N+](=O)[O-])c1ccccc1Br,4.8,32.1,3.1,1.0
CCN(CC)S(=O)(=O)c1cccc(C(=O)N/N=C/c2cccc(O)c2O)c1,-0.8,-10.1,-3.2,6.3
Nc1cccc2cnccc12,-3.1,45.1,5.4,4.1
Cc1ccc(-c2n[nH]c(=S)n2C)cc1,5.1,.,-4.5,.
CCCCNC(=S)N(Cc1ccco1)Cc1cc2cc3c(cc2[nH]c1=O)OCCO3,1.5,15.1,1.2,-10.9
SMILES,GC-A act,ALR inh,NPR2 activator,HDAC3 inh
COc1ccc(C(=O)c2ccc(Cl)c([N+](=O)[O-])c2)cc1,2.9,96.7*,15.3,0.9
CC(=O)c1ccc(NC(=S)Nc2ccc3[nH]c(=O)[nH]c3c2)cc1,-1.9,-12.7,-2.4,-6.4
Cc1cccc(N2CCN(C(=O)c3cn(C)c(=O)c4c3c3ccccc3n4C)CC2)c1C,1.3,87.9*,-6.6,6.7
CCC1(c2ccccc2)NC(=O)N(CC(=O)NNC(=O)c2ccc(F)cc2)C1=O (centres undefined),-1.0,.,0.9,.
COc1ccc(N2CCN(C(CNC(=O)C(C)C)c3ccc4c(c3)OCO4)CC2)cc1 (centres undefined),-0.3,86.3*,3.7,-0.8
COC(=O)c1ccc(NC(=O)CSCC(=O)OCC(=O)c2ccc(Br)cc2)cc1,4.7,99.5*,-6.6,9.7
Cc1cc(C)c(C(=O)CSc2nnc(C)c(=O)[nH]2)cc1C,-2.0,94.6*,0.4,0.0
Cc1c(Cl)c(-c2n[nH]c(=S)n2-c2ccc(F)cc2)nn1C,11.8,91.2*,5.1,8.3
CN(C)c1ccc2c3c(ccc(N(C)C)c13)C(=O)OC2,-1.4,79.8*,-4.9,2.0
Cc1cc(O)c(/C=N/Nc2ccc(F)cc2)c(=O)o1,-5.2,-52.7,-5.2,0.6
Cc1nc(SCC(=O)N(CC(C)C)C2CCS(=O)(=O)C2)c(C#N)c(C)c1C (centres undefined),3.8,.,-1.6,.
O=c1[nH][nH]c(=S)n1C1CCCCC1,.,22.5,.,32.1*
CCOc1ccccc1OC(=O)CN1C(=O)c2ccccc2C1=O,2.9,26.1,1.4,-2.1
Cc1nnc(N2C(=O)C(O)=C(C(=O)c3ccco3)C2c2ccc(C(C)(C)C)cc2)s1 (centres undefined),3.7,97.1*,7.9,9.7
COc1ccc(-n2c(SCC(=O)Nc3ccccc3)nnc2-c2ccoc2C)cc1,-19.9,95.7*,-20.3,-2.6
CS(=O)(=O)N1CCN(c2ccccc2NC(=O)c2cc3ccccc3o2)CC1,-7.1,-9.4,-4.2,-1.7
Nc1ccccc1SCc1cn2ccccc2n1,-1.6,24.2,-3.3,-1.5
CC(=O)Nc1ccnc(-c2cccnc2)n1,-1.7,-5.5,-0.6,-4.6
COCCCn1c(=O)/c(=C/c2ccccc2OC(F)F)s/c1=C(\C#N)C(=O)NCCOC,-1.9,.,-4.7,.
COc1ccc(Nc2cccccc2=O)cc1,2.7,96.9*,0.5,8.4
CCN(CC)CCCOC(=O)c1ccc(OC)cc1O,-2.2,-2.5,1.8,-5.2
COc1ccc(-c2nc(CN3CCCC(C(=O)NC4CCCC4)C3)c(C)o2)cc1 (centres undefined),-1.2,-15.4,4.3,-2.3
O=C1Nc2ccccc2N=C(c2ccc3c(c2)OCO3)C1N(CCc1ccccc1)C(=O)CSc1ncccn1 (centres undefined),-13.0,.,-9.2,.
CCOC(=O)C1(Cc2ccc(OC)cc2)CCN(C(=O)C2=CCCC2)CC1,3.5,-8.7,0.9,7.3
COc1ccc2nc(NC(=O)CSc3n[nH]c(N)n3)sc2c1,5.5,90.3*,3.3,4.5
C/C(=N\Nc1ccccn1)c1ccc(Br)s1,-9.0,98.7*,-10.1,8.5
Cc1cc(C(=O)CSc2nc(N)cc(=O)[nH]2)ccc1F,-3.4,90.4*,-2.8,-6.4
CCCCNC(=O)c1sc(=S)n2c1[nH]c(=O)c1ccccc12,3.9,.,1.1,0.7
